Reference: PubChem BioAssay AID1159580 (chemical genetic matrix, 2015)
About 2,000 (36%) of roughly 5,500 compounds were called active. Inconclusive results (about 18%) are left out. This is one part of the list. Values without a mark were called inactive. No stated cut-off is given here; in the data, active means normalized growth mostly below about 0.91 (no sharp cut-off); inconclusive means no clear call, values can overlap the other calls; inactive means mostly above about 0.92.

Experiment: chemical genetic growth profiling, strain panel (AID 1159580);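 further: tested at 20 µM; growth read once vehicle control cultures reached saturation at 30 °C; 1 = growth at the plate median or of vehicle wells; lower values mean less growth of the strain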
Conditions: S. cerevisiae deletion strains, growth OD

CC1C/C=C/C=C/C=C/C=C/C(O[C@@H]2O[C@H](C)[C@@H](O)[C@H](N)[C@@H]2O)CC2OC(O)(CC(O)CC3OC3/C=C/C(=O)O1)CC(O)C2C(=O)O (stereo not given in full)
normalized growth (locus YAL021C, strain ccr4, active compounds read low): 1.02
normalized growth (locus YAL026C, strain drs2, active compounds read low): 0.94
normalized growth (locus YAL030W, strain snc1, active compounds read low): 1
normalized growth (locus YBL061C, strain skt5, active compounds read low): 1
normalized growth (locus YBR009C, strain hhf1, active compounds read low): 0.981
normalized growth (locus YBR023C, strain chs3, active compounds read low): 0.992
normalized growth (locus YBR171W, strain sec66, active compounds read low): 0.142 (active)
normalized growth (locus YBR231C, strain swc5, active compounds read low): 0.981
normalized growth (locus YBR279W, strain paf1, active compounds read low): 1
normalized growth (locus YCL011C, strain gbp2, active compounds read low): 0.989
normalized growth (locus YCL016C, strain dcc1, active compounds read low): 0.993
normalized growth (locus YCL061C, strain MRC1, active compounds read low): 0.802 (active)
normalized growth (locus YCL069W, strain vba3, active compounds read low): 1.01
normalized growth (locus YCR088W, strain abp1, active compounds read low): 0.126 (active)
normalized growth (locus YDL005C, strain med2, active compounds read low): 0.993
normalized growth (locus YDL040C, strain nat1, active compounds read low): 0.993
normalized growth (locus YDR001C, strain nth1, active compounds read low): 1
normalized growth (locus YDR069C, strain doa4, active compounds read low): 0.983
normalized growth (locus YDR137W, strain rgp1, active compounds read low): 1.01
normalized growth (locus YDR159W, strain sac3, active compounds read low): 0.958
normalized growth (locus YDR195W, strain ref2): 0.945
normalized growth (locus YDR297W, strain sur2, active compounds read low): 1
normalized growth (locus YDR334W, strain swr1, active compounds read low): 0.999
normalized growth (locus YDR335W, strain msn5, active compounds read low): 0.985
normalized growth (locus YDR392W, strain spt3, active compounds read low): 0.848
normalized growth (locus YEL003W, strain gim4, active compounds read low): 0.991
normalized growth (locus YEL037C, strain rad23, active compounds read low): 0.992
normalized growth (locus YEL061C, strain CIN8 (second series), active compounds read low): 0.984
normalized growth (locus YER015W, strain faa2, active compounds read low): 0.823 (active)
normalized growth (locus YER016W, strain bim1, active compounds read low): 0.978
normalized growth (locus YER111C, strain swi4, active compounds read low): 0.981
normalized growth (locus YER155C, strain BEM2 (second series), active compounds read low): 0.711 (active)
normalized growth (locus YFR010W, strain ubp6, active compounds read low): 0.982
normalized growth (locus YGL167C, strain pmr1, active compounds read low): 0.984
normalized growth (locus YGL173C, strain kem1, active compounds read low): 0.997
normalized growth (locus YGL227W, strain vid30, active compounds read low): 0.0655 (active)
normalized growth (locus YGL240W, strain doc1, active compounds read low): 0.996
normalized growth (locus YGL253W, strain hxk2, active compounds read low): 0.973
normalized growth (locus YHR013C, strain ard1, active compounds read low): 0.957
normalized growth (locus YHR027C, strain rpn1, active compounds read low): 1
normalized growth (locus YHR030C, strain SLT2, active compounds read low): 0.972
normalized growth (locus YHR079C, strain IRE1, active compounds read low): 0.975
normalized growth (locus YHR142W, strain chs7, active compounds read low): 1.02
normalized growth (locus YJL092W, strain hpr5, active compounds read low): 0.964
normalized growth (locus YJL095W, strain BCK1 (second series), active compounds read low): 1
normalized growth (locus YJL095W, strain BCK1, active compounds read low): 1
normalized growth (locus YJL115W, strain asf1, active compounds read low): 1
normalized growth (locus YJL129C, strain trk1, active compounds read low): 0.949
normalized growth (locus YJL154C, strain vps35, active compounds read low): 0.995
normalized growth (locus YJL164C, strain tpk1, active compounds read low): 1.01
normalized growth (locus YJL166W, strain qcr8, active compounds read low): 0.992
normalized growth (locus YJL187C, strain SWE1, active compounds read low): 1
normalized growth (locus YJR066W, strain TOR1, active compounds read low): 0.943
normalized growth (locus YKL160W, strain elf1, active compounds read low): 1.04
normalized growth (locus YKR026C, strain gcn3, active compounds read low): 0.296 (active)
normalized growth (locus YKR091W, strain srl3, active compounds read low): 0.999
normalized growth (locus YLL001W, strain dnm1, active compounds read low): 0.982
normalized growth (locus YLL026W, active compounds read low): 1
normalized growth (locus YLL041C, strain sdh2, active compounds read low): 0.998
normalized growth (locus YLR027C, strain aat2, active compounds read low): 1
normalized growth (locus YLR113W, strain HOG1, active compounds read low): 1.02
normalized growth (locus YLR221C, strain rsa3, active compounds read low): 1.02
normalized growth (locus YLR258W, strain gsy2, active compounds read low): 0.977
normalized growth (locus YLR262C, strain YPT6 (second series), active compounds read low): 1.01
normalized growth (locus YLR320W, strain mms22, active compounds read low): 1
normalized growth (locus YLR342W, strain FKS1, active compounds read low): 0.994
normalized growth (locus YLR357W, strain rsc2, active compounds read low): 0.427 (active)
normalized growth (locus YLR370C, strain arc18, active compounds read low): 1.02
normalized growth (locus YLR384C, strain iki3, active compounds read low): 0.994
normalized growth (locus YML120C, strain ndi1, active compounds read low): 1.01
normalized growth (locus YMR058W, strain fet3, active compounds read low): 0.921
normalized growth (locus YMR125W, strain sto1, active compounds read low): 0.0829 (active)
normalized growth (locus YMR129W, active compounds read low): 0.987
normalized growth (locus YMR205C, strain PFK2, active compounds read low): 0.985
normalized growth (locus YMR231W, strain pep5, active compounds read low): 0.997
normalized growth (locus YNL071W, strain lat1, active compounds read low): 1
normalized growth (locus YNL183C, strain NPR1, active compounds read low): 0.956
normalized growth (locus YNL209W, strain ssb2, active compounds read low): 0.999
normalized growth (locus YNL248C, strain rpa49, active compounds read low): 0.544 (active)
normalized growth (locus YNL322C, strain KRE1 (second series), active compounds read low): 1
normalized growth (locus YNR049C, strain mso1, active compounds read low): 0.994
normalized growth (locus YOR001W, strain rrp6, active compounds read low): 1.01
normalized growth (locus YOR070C, strain gyp1, active compounds read low): 0.998
normalized growth (locus YOR080W, strain dia2, active compounds read low): 1
normalized growth (locus YOR083W, strain WHI5, active compounds read low): 1.03
normalized growth (locus YOR106W, strain vam3, active compounds read low): 1.03
normalized growth (locus YOR231W, strain MKK1, active compounds read low): 0.963
normalized growth (locus YOR265W, strain rbl2, active compounds read low): 0.999
normalized growth (locus YOR270C, strain vph1, active compounds read low): 0.948
normalized growth (locus YOR290C, strain snf2, active compounds read low): 0.953
normalized growth (locus YPL051W, strain arl3, active compounds read low): 1
normalized growth (locus YPL078C, strain atp4, active compounds read low): 1.02
normalized growth (locus YPL106C, strain sse1, active compounds read low): 1.01
normalized growth (locus YPL240C, strain hsp82, active compounds read low): 1
normalized growth (locus YPL256C, strain CLN2, active compounds read low): 0.991
